Assay results published in PubChem BioAssay (NCI).
The panel holds about 79,000 compounds, 15% with a hit somewhere; the sample as a whole holds those more often. Active and inactive are the calls of the source. No stated cut-off is given here; in the data, active means growth inhibition above about 70%; inactive means the rest.

How the values were obtained:
[1] = NCI Yeast Anticancer Drug Screen. Data for the wt2 strain (AID 169);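 further: 0% = growth of vehicle-treated yeast cultures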; settings: S. cerevisiae wt2 strain growth inhibition, stronger effect = higher value
Summary of the method: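 Compound exposure of yeast; growth compared with vehicle controls; inhibition reported.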

[2] = NCI Yeast Anticancer Drug Screen. Data for the sgs1 strain (AID 173);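 further: 0% = growth of vehicle-only control cultures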; settings: S. cerevisiae sgs1 mutant, stronger effect = higher value
Summary of the method: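 Compounds applied to genetically altered yeast; growth compared with vehicle-treated cultures to give % inhibition.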

[3] = NCI Yeast Anticancer Drug Screen. Data for the mlh1 rad18 strain (AID 175); settings: S. cerevisiae mlh1 rad18 strain growth inhibition, stronger effect = higher value
Summary of the method: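 Cells of a genetically altered yeast strain, deficient in DNA damage repair, were treated with compound. Their growth was then compared with that of vehicle-treated cultures to give inhibition.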

[4] = NCI Yeast Anticancer Drug Screen. Data for the rad18 strain (AID 177); settings: S. cerevisiae rad18 mutant growth inhibition, stronger effect = higher value
Summary of the method: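 Compounds are applied to a repair-deficient yeast strain, and growth is compared with that of vehicle-treated cultures to give percent inhibition.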

[5] = NCI Yeast Anticancer Drug Screen. Data for the rad52 strain (AID 147);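 further: 0% = growth of vehicle-treated control cultures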; settings: S. cerevisiae rad52 mutant growth inhibition, stronger effect = higher value
Summary of the method: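 DNA repair-defective yeast; compound exposure; growth scored against vehicle controls.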

[6] = NCI Yeast Anticancer Drug Screen. Data for the wt1 strain (AID 149);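 further: 0% = growth of vehicle-treated wt1 cultures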; settings: S. cerevisiae wt1 strain (SPY 50644) growth inhibition, stronger effect = higher value
Summary of the method: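 Measured: growth of wt1 yeast under compound versus vehicle treatment, reported as inhibition.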

[7] = NCI Yeast Anticancer Drug Screen. Data for the rad50EPP+ strain (AID 151);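 further: 0% = growth of vehicle-treated control cultures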; settings: S. cerevisiae rad50 mutant strain, stronger effect = higher value
Summary of the method: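 rad50EPP+ yeast treated with test compounds. Readout: growth vs vehicle control.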

[8] = NCI Yeast Anticancer Drug Screen. Data for the mgt1 strain (AID 153); settings: S. cerevisiae mgt1 mutant growth inhibition, stronger effect = higher value
Summary of the method: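 Growth inhibition relative to vehicle controls was scored for the mgt1 yeast strain after compound exposure.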

[9] = NCI Yeast Anticancer Drug Screen. Data for the rad50 strain (AID 155);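 further: 0% = growth of vehicle-only cultures of the same strain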; settings: S. cerevisiae rad50 strain growth inhibition, stronger effect = higher value
Summary of the method: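 Growth of the mutant yeast was measured after compound exposure and referenced to vehicle-treated cultures.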

[10] = NCI Yeast Anticancer Drug Screen. Data for the mec2-1 strain (AID 157); settings: S. cerevisiae mec2-1 strain, stronger effect = higher value
Summary of the method: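 Growth inhibition is read against vehicle-treated controls after compound exposure of the mec2-1 yeast strain, which is defective in DNA damage repair or cell cycle control.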

[11] = NCI Yeast Anticancer Drug Screen. Data for the rad14 strain (AID 159);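 further: 0% = growth of vehicle-treated control cultures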; settings: S. cerevisiae rad14 strain growth inhibition, stronger effect = higher value
Summary of the method: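 Here, inhibition of yeast growth was measured after compound exposure, using a strain with a genetic defect in DNA damage repair and vehicle-treated cultures as the reference.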

[12] = NCI Yeast Anticancer Drug Screen. Data for the sgs1 mgt1 strain (AID 161);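 further: 0% = growth of cultures given vehicle only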; settings: S. cerevisiae sgs1 mgt1 strain, stronger effect = higher value
Summary of the method: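 Compounds are added to genetically altered yeast, and growth is compared with cultures given vehicle alone to give percent inhibition.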

[13] = NCI Yeast Anticancer Drug Screen. Data for the CLN2oe strain (AID 163);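 further: 0% = growth of vehicle-only control cultures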; settings: S. cerevisiae CLN2oe strain, stronger effect = higher value
Summary of the method: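 Compound-treated yeast; growth vs vehicle ctrl = % inhibition. Genetically altered strain (cell-cycle control).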

[14] = NCI Yeast Anticancer Drug Screen. Data for the cln2 rad14 strain (AID 165);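 further: 0% = growth equal to vehicle treated cultures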; settings: S. cerevisiae cln2 rad14 strain, stronger effect = higher value
Summary of the method: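 Growth inhibition, relative to vehicle-treated controls, is the read-out. The test organism is a yeast strain with defined genetic alterations, cln2 rad14.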

[15] = NCI Yeast Anticancer Drug Screen. Data for the bub3 strain (AID 167); settings: S. cerevisiae bub3 mutant strain, stronger effect = higher value
Summary of the method: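 Whole-cell yeast assay. The mutant strain was incubated with compounds, and growth inhibition was determined by comparison with vehicle-treated cells.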

[16] = NCI Yeast Anticancer Drug Screen. Data for the mlh1 strain (AID 171);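 further: 0% = growth of vehicle-treated control cultures of the same strain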; settings: S. cerevisiae mlh1 strain growth inhibition, stronger effect = higher value
Summary of the method: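 Compounds are applied to a genetically altered yeast strain, and its growth is compared with that of vehicle-treated cultures to give percent inhibition.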

[17] = at 5.0 µM (retest, dose inferred, filed as 0.5)
[18] = at 50.0 µM (retest, dose inferred, filed as 5.0)

Measured: growth inhibition

NC(=NCc1ccccc1)N/N=C\c1ccnc2ccccc12
inactive: [1]; at 1.2 µM -2% | [1]; at 3.7 µM -3% | [1]; at 11.0 µM -1% | [1]; at 33.0 µM -1% | [1]; at 100.0 µM 38% | [2]; at 1.2 µM -1% | [2]; at 3.7 µM 0% | [2]; at 11.0 µM 1% | [2]; at 33.0 µM 13% | [2]; at 100.0 µM 61% | [3]; [17] 3% | [3]; [18] -21% | [3]; at 50.0 µM 44.4% | [4]; at 1.2 µM -2% | [4]; at 3.7 µM -3% | [4]; at 11.0 µM 0% | [4]; at 33.0 µM 5% | [4]; at 100.0 µM 28%

Cc1cc(S(=O)(=O)/N=C(/NN)NNc2cccc(C(F)(F)F)n2)c(S)cc1Cl
inactive: [5]; at 1.2 µM 1% | [5]; at 3.7 µM -1% | [5]; at 11.0 µM -2% | [5]; at 33.0 µM -4% | [5]; at 100.0 µM 23% | [6]; at 1.2 µM 0% | [6]; at 3.7 µM -2% | [6]; at 11.0 µM -2% | [6]; at 33.0 µM -7% | [6]; at 100.0 µM 10% | [7]; at 1.2 µM -8% | [7]; at 3.7 µM -24% | [7]; at 11.0 µM -28% | [7]; at 33.0 µM -52% | [7]; at 100.0 µM -50% | [8]; at 1.2 µM -3% | [8]; at 3.7 µM -3% | [8]; at 11.0 µM -5% | [8]; at 33.0 µM 10% | [8]; at 100.0 µM 18% | [9]; at 1.2 µM 0% | [9]; at 3.7 µM -2% | [9]; [17] 1% | [9]; at 11.0 µM -3% | [9]; at 33.0 µM -3% | [9]; [18] 52% | [9]; at 50.0 µM -7.1% | [9]; at 100.0 µM 10% | [10]; at 1.2 µM 0% | [10]; at 3.7 µM 2% | [10]; [17] -7% | [10]; at 11.0 µM -3% | [10]; at 33.0 µM -7% | [10]; [18] 8% | [10]; at 50.0 µM 7.75% | [10]; at 100.0 µM 16% | [11]; at 1.2 µM -1% | [11]; at 3.7 µM -1% | [11]; at 11.0 µM 1% | [11]; at 33.0 µM -1% | [11]; at 100.0 µM 14% | [12]; [17] -10% | [12]; [18] 44% | [12]; at 50.0 µM 30.6% | [13]; at 1.2 µM 3% | [13]; at 3.7 µM 1% | [13]; at 11.0 µM -2% | [13]; at 33.0 µM -12% | [13]; at 100.0 µM 3% | [14]; [17] 4% | [14]; [18] 25% | [14]; at 50.0 µM 41.5% | [15]; at 1.2 µM 4% | [15]; at 3.7 µM 1% | [15]; [17] -4% | [15]; at 11.0 µM -3% | [15]; at 33.0 µM -4% | [15]; [18] 47% | [15]; at 50.0 µM -17.4% | [15]; at 100.0 µM 12% | [16]; at 1.2 µM -3% | [16]; at 3.7 µM -2% | [16]; at 11.0 µM -4% | [16]; at 33.0 µM -5% | [16]; at 100.0 µM 19% | [2]; at 1.2 µM -1% | [2]; at 3.7 µM 1% | [2]; at 11.0 µM -2% | [2]; at 33.0 µM -1% | [2]; at 100.0 µM 25% | [3]; [17] 21% | [3]; [18] 52% | [3]; at 50.0 µM 19.6% | [4]; at 1.2 µM 0% | [4]; at 3.7 µM -1% | [4]; at 11.0 µM -6% | [4]; at 33.0 µM -3% | [4]; at 100.0 µM 16%

Nc1ccn(C2OC(CO)C3[O][Sn]([c]4ccccc4)([c]4ccccc4)[O]C32)c(=O)n1 (centres undefined)
inactive: [5]; at 1.2 µM 3% | [5]; at 3.7 µM 3% | [5]; at 11.0 µM 21% | [5]; at 33.0 µM 46% | [6]; at 1.2 µM -1% | [6]; at 3.7 µM -1% | [6]; at 11.0 µM 1% | [6]; at 33.0 µM 9% | [6]; at 100.0 µM 53% | [7]; at 1.2 µM 1% | [7]; at 3.7 µM -5% | [7]; at 11.0 µM -1% | [7]; at 33.0 µM 6% | [7]; at 100.0 µM 13% | [8]; at 1.2 µM 7% | [8]; at 3.7 µM 3% | [8]; at 11.0 µM -3% | [8]; at 33.0 µM 30% | [9]; at 1.2 µM 4% | [9]; at 3.7 µM -1% | [9]; [17] -5% | [9]; at 11.0 µM 26% | [9]; at 33.0 µM 61% | [9]; [18] 51% | [10]; at 1.2 µM 0% | [10]; at 3.7 µM 3% | [10]; [17] -6% | [10]; at 11.0 µM 4% | [10]; at 33.0 µM 17% | [10]; [18] 34% | [10]; at 100.0 µM 52% | [11]; at 1.2 µM 1% | [11]; at 3.7 µM 1% | [11]; at 11.0 µM 3% | [11]; at 33.0 µM 22% | [12]; [17] -12% | [12]; [18] 65% | [13]; at 1.2 µM 1% | [13]; at 3.7 µM -1% | [13]; at 11.0 µM 9% | [13]; at 33.0 µM 11% | [13]; at 100.0 µM 60% | [14]; [17] -26% | [14]; [18] -9% | [15]; at 1.2 µM 1% | [15]; at 3.7 µM 1% | [15]; [17] -18% | [15]; at 11.0 µM 3% | [15]; at 33.0 µM 19% | [15]; [18] 41% | [1]; at 1.2 µM 0% | [1]; at 3.7 µM 0% | [1]; at 11.0 µM 5% | [1]; at 33.0 µM 31% | [2]; at 1.2 µM 0% | [2]; at 3.7 µM 0% | [2]; at 11.0 µM 9% | [2]; at 33.0 µM 44% | [3]; [17] -22%
active: [5]; at 100.0 µM 84% | [8]; at 100.0 µM 85% | [9]; at 50.0 µM 95.4% | [9]; at 100.0 µM 84% | [10]; at 50.0 µM 95.5% | [11]; at 100.0 µM 78% | [12]; at 50.0 µM 86.2% | [14]; at 50.0 µM 92.1% | [15]; at 50.0 µM 95.9% | [15]; at 100.0 µM 75% | [1]; at 100.0 µM 79% | [2]; at 100.0 µM 89% | [3]; [18] 87% | [3]; at 50.0 µM 95.2%
